Mtb FBA inh: Mtb FBA enzyme inhibitors, primary screen, biochemical, fluorescence, strain H37Rv; Fructose-bisphosphate aldolase (Mycobacterium tuberculosis (strain ATCC 25618 / H37Rv)), …; AID 588726, 2011; inhibition, % at 1 µM; purified M. tuberculosis FBA, fluorescence read-out; hit rate 2.3% among 360,000;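 also: 0% = vehicle and 100% = reference inhibitor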
GDH-TPI counter-1: GDH-TPI coupling enzyme inhibitors, primary screen, artefact control for M. tuberculosis FBA inhibitor project, biochemical, absorbance, full deck | GDH-TPI coupled enzyme counterscreen, NADH absorbance | inhibition, % at 4.8 µM | hit rate 1.2% among 360,000 | AID 588335, 2011; in the data active = inhibition above about 30%;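 also: 0% = DMSO wells and 100% = wells lacking the enzyme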
PrPC surface inh: inhibitors of human cell surface prion protein PrPC, primary screen, cell-based, TR-FRET; Major prion protein (Homo sapiens), P04156; TR-FRET read-out; inhibition, % at 13.8 µM; hit rate 0.43% among 370,000; AID 720596, 2013; in the data active = inhibition above about 24%; also: 0% = median of the test wells and 100% = reference compound wells
RecA intein inh: Mtb RecA intein splicing inhibitors, primary screen, biochemical, fluorescence, HTS | Protein RecA (Mycobacterium tuberculosis (strain ATCC 25618 / H37Rv)), P9WHJ3 | hit rate 0.75% among 290,000 | inhibition, % (no concentration beside the values) | cell-free RecA intein splicing; in the data active = inhibition above about 30%;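 also: 0% = vehicle wells and 100% = reference inhibitor control wells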
Target sequence (P9WHJ3 whole entry, looked up): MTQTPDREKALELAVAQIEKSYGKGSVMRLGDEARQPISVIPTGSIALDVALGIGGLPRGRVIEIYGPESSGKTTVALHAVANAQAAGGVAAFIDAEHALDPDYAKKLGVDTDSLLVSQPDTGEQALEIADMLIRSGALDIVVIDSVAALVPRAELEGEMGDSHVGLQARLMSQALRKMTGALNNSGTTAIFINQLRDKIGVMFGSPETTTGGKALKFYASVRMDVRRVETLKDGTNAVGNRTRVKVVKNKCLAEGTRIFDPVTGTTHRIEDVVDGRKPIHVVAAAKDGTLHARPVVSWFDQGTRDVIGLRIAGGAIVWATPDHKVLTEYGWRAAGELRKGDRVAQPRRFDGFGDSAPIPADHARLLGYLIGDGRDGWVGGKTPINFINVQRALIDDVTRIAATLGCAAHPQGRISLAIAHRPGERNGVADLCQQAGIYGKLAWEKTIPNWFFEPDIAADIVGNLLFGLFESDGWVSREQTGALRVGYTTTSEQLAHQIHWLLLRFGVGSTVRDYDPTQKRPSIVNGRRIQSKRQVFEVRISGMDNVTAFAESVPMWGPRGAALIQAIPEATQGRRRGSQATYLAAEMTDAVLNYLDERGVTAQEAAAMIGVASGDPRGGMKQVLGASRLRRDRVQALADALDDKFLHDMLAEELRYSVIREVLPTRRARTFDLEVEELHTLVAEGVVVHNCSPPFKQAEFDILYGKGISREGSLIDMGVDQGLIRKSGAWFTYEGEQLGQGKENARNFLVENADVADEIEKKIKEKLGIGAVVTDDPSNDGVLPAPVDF
BJeLR viability: MLPCN primary cell-based screen for lethality selective to Ras in HRASV12 cells. inhibition, % (concentration not given with the values). hit rate 0.17% among 300,000. AID 1554, 2009. BJeLR (HRASV12) viability, CellTiter-Glo ATP luminescence, 48 h; in the data active = inhibition above about 50%
Mtb FBA inh conf: M. tuberculosis aldolase blockers, biochemical, fluorescence, strain H37Rv, confirmation; inhibition, % at 1 µM; purified M. tuberculosis FBA, fluorescence read-out; shares compounds with Mtb FBA inh; AID 651616, 2012; hit rate 78% among 5,600;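 also: 0% = vehicle wells and 100% = reference inhibitor wells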
GDH-TPI counter-2: GDH-TPI coupling enzyme inhibitors, artefact control for M. tuberculosis FBA inhibitor project, biochemical, fluorescence, high throughput. shares compounds with Mtb FBA inh. GDH-TPI coupled enzyme counterscreen. inhibition, % at 1 µM. hit rate 81% among 5,600; in the data active = inhibition above about 10%
An asterisk follows results filed as active. A selection: hits, their analogues and other compounds. The true share with any hit is near 4.2%. Rule as the data show it, unless noted: active = inhibition above about 27%; inactive = the rest.

What do the screens show for `COc1ccc(NC(=O)NC2CCN(S(=O)(=O)c3ccc(F)cc3)CC2)cc1OC`?
PrPC surface inh: 13.8

How did Cc1ccc(CNC(=O)CN(Cc2cccs2)C(=O)C2(C)CC(=O)N=C3C=CC=CN32)cc1 (stereo not given) do in these assays?
Mtb FBA inh: 80.3*; GDH-TPI counter-1: 14.4; PrPC surface inh: -2.3; RecA intein inh: 0.2; BJeLR viability: -12.9; Mtb FBA inh conf: 50.7*; GDH-TPI counter-2: 39.1*

How did O=C(c1cc(-c2ccc(Br)cc2)nc2ccccc12)N1CCN(c2ccccc2O)CC1 do in these assays?
Mtb FBA inh: -1.2; GDH-TPI counter-1: -5.0; PrPC surface inh: -0.6; RecA intein inh: 3.5; BJeLR viability: 5.1

Results for COc1ccc(-n2c(SCC(=O)Nc3ccc(OCc4ccccc4)cc3)nnc2-c2ccc(C)cc2)cc1 ?
PrPC surface inh: 3.7

Results for O=C1Nc2ccc(S(=O)(=O)NCc3ccccn3)c3cccc1c23 ?
Mtb FBA inh: 76.5*; GDH-TPI counter-1: 11.2; PrPC surface inh: -36.3; RecA intein inh: -67.4; BJeLR viability: 5.5; Mtb FBA inh conf: 66.8*; GDH-TPI counter-2: 52.5*

Results for CCOCCCNC(=S)N1CCCN(c2nc3c(C)c(C)ccc3cc2C#N)CC1 ?
Mtb FBA inh: 12.8; GDH-TPI counter-1: -6.7; PrPC surface inh: 1.8; RecA intein inh: -14.7; BJeLR viability: -3.5

Results for COC(=O)[C@]12C[C@H](CC(=O)N3CCOCC3)C(=O)N(Cc3cccc4ccccc34)C1=C[C@H](C(C)C)O[C@@H]2C1CC1 ?
PrPC surface inh: 4.1

How did Oc1ccc(/C=N/n2cc(-c3ccccc3)[nH]c2=S)cc1 do in these assays?
Mtb FBA inh: 42.3*; GDH-TPI counter-1: 16.7; PrPC surface inh: -6.0; RecA intein inh: 0.8; BJeLR viability: -0.6; Mtb FBA inh conf: 137.1*; GDH-TPI counter-2: 116.6*

Results for O=C1OC(C(Cl)(Cl)Cl)Nc2ccccc21 (stereo not given) ?
Mtb FBA inh: 40.3*; PrPC surface inh: -4.9; Mtb FBA inh conf: active; GDH-TPI counter-2: active

Results for Cc1cc(C)c2nc(-c3ccccn3)cc(C(=O)NCCc3ccc(S(N)(=O)=O)cc3)c2c1 ?
Mtb FBA inh: 38.9*; GDH-TPI counter-1: 5.0; PrPC surface inh: 0.5; RecA intein inh: 6.2; BJeLR viability: 9.8; Mtb FBA inh conf: 164.5*; GDH-TPI counter-2: 133.0*

What do the screens show for `COc1ccc(OC)c(/C=N/NC(=O)CNC(=O)c2ccc(S(=O)(=O)N3CCCC3)cc2)c1`?
Mtb FBA inh: 35.8*; GDH-TPI counter-1: 2.6; PrPC surface inh: 2.4; RecA intein inh: 1.2; BJeLR viability: -5.5; Mtb FBA inh conf: 164.7*; GDH-TPI counter-2: 120.8*

Results for Cn1c(COc2ccccc2)nnc1SCC(=O)Nc1ccc(S(=O)(=O)Nc2nccs2)cc1 ?
PrPC surface inh: -1.8

Results for Cc1ccc2cc(C#N)c(NCCCNC(=O)C3CCCO3)nc2c1 (stereo not given) ?
Mtb FBA inh: 51.4*; GDH-TPI counter-1: -1.8; PrPC surface inh: -4.9; BJeLR viability: 2.9; Mtb FBA inh conf: 92.4*; GDH-TPI counter-2: 85.8*

Results for CC(C)[C@H](CO)N(Cc1cccc(F)c1)c1nc(Nc2cccc(Cl)c2)c2ncn(C(C)C)c2n1 ?
Mtb FBA inh: -0.5; GDH-TPI counter-1: 13.9; PrPC surface inh: 12.9; RecA intein inh: 2.4; BJeLR viability: -3.5

How did COC(=O)[C@H]1C[C@@]2(c3ccccc3)c3ccccc3N(S(=O)(=O)c3ccccc3)[C@H]2N1 do in these assays?
PrPC surface inh: 4.0

What do the screens show for `COc1ccc(-n2c(SCC(=O)Nc3ccc(S(=O)(=O)Nc4nccs4)cc3)nnc2-c2ccccc2)cc1`?
PrPC surface inh: -3.8

How did Cc1cc(NC(=O)Cc2c(C)[nH]c3ccccc23)ccc1Oc1cccnc1 do in these assays?
PrPC surface inh: -6.6

Results for CCN(CC)CCCNC(=O)c1ccccc1C ?
Mtb FBA inh: 1.8; GDH-TPI counter-1: 12.0; PrPC surface inh: -5.4; RecA intein inh: 2.1; BJeLR viability: -6.5

What do the screens show for `Cc1cc(C)c2nc(-c3cccnc3)cc(C(=O)NC(C)c3cnn(C)c3C)c2c1` (stereo not given)?
Mtb FBA inh: 40.3*; GDH-TPI counter-1: 5.7; PrPC surface inh: -3.8; RecA intein inh: -0.2; BJeLR viability: -2.9; Mtb FBA inh conf: active; GDH-TPI counter-2: 169.3*

What do the screens show for `Cc1occc1C(=O)N/N=C/c1cccs1`?
Mtb FBA inh: -1.3; GDH-TPI counter-1: 24.5; PrPC surface inh: -6.7; RecA intein inh: 0.2; BJeLR viability: 0.8

What do the screens show for `Cc1ccccc1NC(=O)CNc1ccccc1C(=O)NCc1ccco1`?
Mtb FBA inh: 48.1*; GDH-TPI counter-1: 6.8; PrPC surface inh: -2.9; RecA intein inh: 2.2; BJeLR viability: 0.7; Mtb FBA inh conf: 166.2*; GDH-TPI counter-2: 143.3*

Results for CCCCn1c(=O)[nH]c(=O)c2c1nc(-c1ccccn1)n2CC ?
Mtb FBA inh: 52.6*; GDH-TPI counter-1: 4.5; PrPC surface inh: -2.1; BJeLR viability: -8.0; Mtb FBA inh conf: 32.6*; GDH-TPI counter-2: 32.9*

Results for O=S1(=O)c2c(cccc2N2CCC[C@H]2CO)O[C@@H]2CCN1C2 ?
PrPC surface inh: 2.3

Results for COC(=O)c1cc2c(c3c4cc(C)ccc4n(C(=O)c4ccccc4)c13)C(=O)N(Cc1ccccc1)C2 ?
PrPC surface inh: 3.6

Results for Cc1csc2ncc(C(=O)NC(C)c3ccccc3)c(=O)n12 (stereo not given) ?
Mtb FBA inh: 62.6*; GDH-TPI counter-1: 21.9; PrPC surface inh: 2.8; RecA intein inh: 1.2; BJeLR viability: -7.9; Mtb FBA inh conf: 198.6*; GDH-TPI counter-2: 159.4*

Results for Fc1ccc(C2CC(c3cccs3)=NN2c2ccccc2)cc1 (stereo not given) ?
Mtb FBA inh: 107.3*; GDH-TPI counter-1: 2.2; PrPC surface inh: 8.0; RecA intein inh: -102.2; BJeLR viability: -6.3; Mtb FBA inh conf: 32.9*; GDH-TPI counter-2: 21.7*

What do the screens show for `Cc1cccc(N2C(N)=C(C#N)C(C#N)(C#N)C2c2ccccc2)c1` (stereo not given)?
Mtb FBA inh: 16.5; GDH-TPI counter-1: 12.6; PrPC surface inh: 10.9; RecA intein inh: 22.2; BJeLR viability: -3.1

How did C[C@H]1CN(C(=O)OC(C)(C)C)CCN1c1ccc(N2CC[C@H](O)C2)c(C#N)c1 do in these assays?
PrPC surface inh: 1.5

Bioassay records from PubChem BioAssay.
